# Reference: PubChem BioAssay AID1159506 (National Center for Advancing Translational Sciences (NCATS), 2015)
# Over roughly 59,000 sequences, the read-out has its median near -0.00055; the lowest 2% begin near -2. This is one part of a sample in which the lowest values are shown more often than they occur.
# Test: Identification of proteins required for the processing of the EWS-FLI1 nascent transcript;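 note: robust z of luciferase light less the median z of siRNAs with the same seed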
# Details: TC32 Ewing sarcoma NR0B1-luc vs CMV-luc (EWS-FLI1 target promoter against control promoter), 48 h; screened at 20 nM (by protocol)
# How it was run: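 Genome-wide siRNA screen (Ambion v4.1, three siRNAs per gene, 20 nM final, RNAiMax) in Ewing sarcoma TC32 cells carrying NR0B1-promoter or CMV-promoter luciferase; OneGlo luciferase read 48 h post-transfection. Data normalized, z-score-MAD transformed and seed-adjusted.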
row,Sequence,seed-corrected z-score
1,UUAGCAACCACGGACACUG against ACR,0.604
2,AUCUUGAUAGGGACCUUGG against PRAP1,0.654
3,AAUUCCAAAACCAAUGUGC against MS4A12,0.147
4,UUCGGACUCAGCUUCUCCA against EXD3,0.0948
5,UCAGGGUUAGAGGUAGUGG against SMCR8,0.401
6,AAGUUGCCAAGAACAUGCU against LINC01168,-3.59
7,UUAAAUGUAAGCAGGUUUC against CYTL1,0.276
8,UUCUGUUCUACCUCGCUUC against WDR60,-1.36
9,UUGUGAGCCGACAGGAUGC against PYCR2,-0.604
10,UUGGUUCCAUUGUAGGUCU against TSPAN3,-0.422
11,UGUCGAUCUAGGUACUGAC against SART3,-0.192
12,UCCGUUUCCAUAAUUACAG against SCUBE1,-0.917
13,UGGUCUUCACAUUAGAUGC against NUTM1,-2.03
14,UAUAACUUGAGAGUAGCUC against POPDC2,0.283
15,UUUGAUUAAAAGGUCUCUG against PIGX,-1.29
16,UGUUGUACCACUGUCAGAG against PPM1G,-0.406
17,UAUAGCUGAAUGGUCAUUG against KRTAP3-3,-3.04
18,AAUGUCAUUGCUGCGGUCC against SH3KBP1,-0.331
19,AUCUGGUUCAUUACAGUAG against BSDC1,-2.55
20,UUCUGGAUAACAAAGUCAC against PCDH1,0.112
21,UUAAGAGUGACUCAAUUUG against MGAT2,-0.219
22,UAGGUCUUAGGAGUCAUCU against RPL9P25,-2.06
23,GAUGCUACGAUACCAGCCA against LYPLA2P2,1.26

row,Sequence,seed-corrected z-score
1,UGACGUACAGGUUAGCAUC against ELAVL3,0.583
2,ACGGUUUUUACAUCGAUUC against PTPRO,0.657
3,UCCUUGUACACGGCCAGCU against PCED1CP,0.3
4,UUUAUUUAGACUUAUGAUC against PTH,-2.27
5,UUAGUACAGAUGCAGUUCU against OR56A5,-14.6
6,UAAUUGACCAGCUUACUAC against PRAMEF2,1.04
7,UGUUAGGUAAGGCUAGGUC against UTS2B,0.63
8,UGAGAAUUAUGAUCACUGC against SLC7A1,-0.0797
9,AACUUCUUCAAGGUAAUUG against PJA1,0.88
10,UAAUUGUGACACUUGUUCC against TSLP,-1.67
11,UCUGCGAUCAGUACCACUG against RBBP4,0.278
12,UCGGCAAUAAUCUCGGCCU against HNRNPA0,0.556
13,UCAAUGAUCUCGAUGAUGA against PLEC,-0.0712
14,UCUUCUUCCAGUAUAAGGC against KITLG,0.53
15,UUGGACAAAAGAUAAGAGC against SNRNP40,-0.258
16,AAGUGGACUUGAGAUGUGG against PPP1R1A,-0.084
17,UACGAUAUUGUUGCUACAG against SLIT2,-0.0537
18,UCAGGUAGAGCAUAGCUUG against SPX,-1.13
19,UUAGUAGUGACAUUUCGGG against MRE11A,-0.0144
20,UAGUUAAUGGAGUAACUCC against KDM5C,-0.0641
21,UUCAUGUCCACGUUGACCA against PLCD3,-0.387
22,UUAGUGGUCAUGGGCUUCC against GTF2F1,-0.176
23,AGAGUUAAUUGGUAUGUCC against GIGYF1,0.0611

row,Sequence,seed-corrected z-score
1,UAAUUGUCAUUACUAAGUG against SLC17A6,-0.508
2,UUGUUGGACAAGUCGAUGG against LRRC57,0.339
3,UUCCGAAAUGAAAAGGAUC against GMPR2,0.18
4,AAUAUAACGACUAAUGUCC against CTNNBIP1,0.971
5,UUUCGUCAACAGUUCAAUC against USP34,-0.287
6,UACCUUAACCAUCCGAUGC against WDR6,0.132
7,UGUCGUACCAGUCGGACCA against TAC1,-2.02
8,UAUUUGUAGCCCAAGAAGG against YIF1B,0.101
9,AUAGAUCUUUAUAUAAGCC against ATL1,-0.744
10,AAAGCGAGCACUGCGGAUC against CCDC102A,-0.304
11,UGAUAUAUAAGGCCCGGAC against RPL10A,-3.19
12,UUGACGUGCAUGAAGGACC against DUSP3,-0.254
13,UUCUGGUUCACCGUCUUCC against SLC13A2,-1.96
14,AUAGAAUCGAUGGAAGUCC against CAMK2A,0.247
15,UAACCUAUCAUAUUGGUAG against DDX17,0.216
16,AGAAGGAACAUGCGUGCAG against TTC34,1.38
17,UCUCUAAACAGGUCCCAAG against PDX1,0.0859
18,AUCACGUUUAUGUCCAUUG against BMPER,-0.464
19,AAUUCUUUUUGUCUGGAUC against PRSS35,0.405
20,ACUCGAAGCAUCUCGAUGG against HAS3,-0.313
21,AUUCUUAUCCCAGCGGAGC against PGM2L1,0.162
22,AUCGUCCCAGUAAAUGUCC against BEST3,-0.819
23,UCGUUUUUGACUACCAGGG against PHKB,0.853

row,Sequence,seed-corrected z-score
1,UCCGUCGUCAGAAAGAUGC against DGCR2,0.0908
2,UUGACAAAAGUGAGGAUCG against LGALS14,0.5
3,UCACGUUUAUUCUGAAUCC against NDC1,-1.1
4,UAGCGAUUGUGAAUCUUGC against RNF19A,-0.443
5,UCUGAUGACUGUUUACAGC against ZNF180,0.161
6,AGAUUGGUCAAAGCCUUUC against ZNF319,-2.3
7,UUCCUUAGAAACUGCAUAC against JMY,-0.827
8,UCUACUGUCAUUGAGACCA against SNRPB,-2.67
9,AAAUCUGCACUCUUGGUCA against RGS11,-2.54
10,UUACACUCAAGAAGAUUUC against GPR141,-0.389
11,UGUGUCCCUCCCAAUCUCC against GGT2,0.0675
12,UGCUGUAAUGAUGUACUCC against KIAA1549,-1.71
13,AUAGUAAGCAGCCUUCUGC against HOXD3,-3.99
14,UCAUUCACUAUCACUUGUC against ZNF35,-1.13
15,UCUGUUCUCGGUCAAAGAC against DCAF11,-0.91
16,UAUGUACAUGCAGCAGGCC against PVRL4,-0.603
17,UUGUAGUACAUUAACCUUG against ANKRD26,0.963
18,UUUGAUAACAGUUCACUGG against PLAG1,1.2
19,UUGGGCACAUGCUCUAAGG against SUN2,1.57
20,ACCGUGUUCAGAUAGCCUG against RACK1,-1.01
21,UUAAUUGCAUUUGCAGACC against CCDC171,0.492
22,UGCUUGUCUAAGCCUUUGG against RPS12P9,-2.08
23,UAUUUGACUAGGCGACUUC against NET1,-2.17

row,Sequence,seed-corrected z-score
1,UCUGGGAACACCCUCAGCA against GABRR2,-0.593
2,UUUCAGAGCCUUUCCCUGC against LTA,-0.389
3,ACCAUUGUCAUUGCCUUGC against 1-Mar,-1.24
4,UUUAGUGUCAGUUGAUUUG against CPXCR1,0.162
5,AAGUUUAUGGACAAUUUCC against SMYD5,0.313
6,UAAGAAAUGAUGCUCAAUG against LMAN1L,-0.257
7,UAGUUGGUUAAAUUGGACC against TEKT3,-0.0576
8,UCAAUGACAGCUAAUAGCC against ARL13A,-1.36
9,UGUCGUAUCUCUCUUCAUC against TNNI3,-0.115
10,UUUAAGGCAUCAUCUAGAC against DHFR,-0.615
11,UUAUUGCAGAUCUGGAUCC against CYP2C9,-2.3
12,ACAGUUAUUCUGUCCAUCG against LDLRAD3,-6.33
13,UUCUUUCCGAUGAUACUGC against PCBP2,-3.36
14,UCAGGGCACAGCUAUAAGG against CPAMD8,0.0569
15,UUUGCUACAGAAUUGCUUG against ANAPC16,-1.17
16,AAAUCGUUAGUUGAGGAGC against USP53,0.292
17,UCCUCUUCGAAUGUUGUCG against TSPAN15,-0.886
18,AAUACAAUAGCAUAUACUC against RBBP9,0.306
19,UACAGGUAGACCUCGUGGG against UPK3A,0.24
20,UCAGUUUUAGGAUAUAUAC against USP46-AS1,0.575
21,UCCAGUGCAAUGACUCUUG against ZNF114,-2.45
22,UUACUGCUGAAUACAGACU against HRASLS,-2.09
23,UUGAGUGCAACUUCAAGUC against OPTN,2.17

row,Sequence,seed-corrected z-score
1,UUCUGGAUGUGGUAGGGCC against ACSBG1,0.963
2,UGCUGGAUCAGGGAGAUAG against TRPM2,-2.19
3,UAUGGGAGUGUCAAUAAUC against PDHB,-0.681
4,UCUGAAUCCACUAACACUG against TMEM87B,-0.0559
5,UUGCCUAUCAGUAGCAGUU against RAB3D,-2.07
6,UCUGGAACUAUUUACUCGG against NEMP1,-14.8
7,UCUUGUAGCGGAAAAGGCC against DUSP2,0.0146
8,UUUUUAACAGAGGUCUCCA against RAB42P1,-0.18
9,AUCUUGGACAGAUAUAAUC against RNF126,-2.4
10,UGCCCAAAUAGAAUUCUGU against RPL35A,-0.216
11,UCCUUUGAUAGCCUCUUCG against ELAVL3,-0.214
12,UAGAGCACAGGAUAGAACC against RAP1GAP,0.295
13,UCACUAAUAGGAUCUUCGC against RAB3GAP1,0.413
14,UUUCUUCAAGGCAGUUUGC against SRGN,-1.36
15,UGACCAUCCAGAAGUAGUU against SPHK1,-0.911
16,UUUUGUUGUGAGCUGAUGC against SF3B4,-3
17,UUCCAUAUAGCAGUGCACU against NDUFAF1,1.09
18,UCCGGUUUAUAUUUGGUGC against EPSTI1,-0.285
